PubChem BioAssay (NCATS)
Inconclusive results are not listed. Entries that show only a call come without a potency. Calls of active or inactive are those of the source. The call rests on the fitted dose curve; in most records, active means well fitted inhibition curve with a large enough effect; inconclusive means small, poorly fitted or top-dose-only effect; inactive means no such curve, though single readings can be large or run the other way.

Biological target: N-terminal Xaa-Pro-Lys N-methyltransferase 1 (Homo sapiens) (UniProt Q9BV86)
Assay: qHTS Assay for Inhibitors of N-terminal methyltransferase 1 (NTMT1): LOPAC validation of the NTMT1 SAHH-coupled ThioGlo3 Assay (AID 1347143);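 further: SAH from peptide methylation measured as thiol fluorescence via SAHH coupling and ThioGlo3; nearly all actives have a fitted effect of over 70% in size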
Settings: recombinant NTMT1, SAHH-coupled ThioGlo3 fluorescence; series mostly up to 114 µM
Description: Assay Submitter (PI): Rong Huang Ph.D, Purdue University, West Lafayette, IN 47907 The N-terminal methytransferase 1 is the first methyltransferase that methylates protein alpha-N-amines and plays an important role in regulating cell mitosis, chromatin interactions and DNA repair. It is observed to be over-expressed in various cancer patient tissues like malignant melanoma and colorectal cancer tissues. Knockdown of NTMT1 in cancer cells causes cell mitotic defects and enhances sensitivity to DNA damaging chemotherapeutics. […] These critical cellular processes in which NTMT1 is implicated, coupled with emerging links to cellular dysfunction, strengthen the inference that NTMT1 is a compelling novel anticancer target. Progress have been made in understanding the molecular properties of NTMT1 and the biological consequences of protein alpha-N-terminal methylation, but there are no specific small molecule probes available for NTMT1 to fully characterize its MTase activity. To address this unmet need, a panel of assay is created and established to enable quantitative high-throughput screening (qHTS) for novel, potent, and selective small molecule NTMT1 inhibitors. Two orthogonal qHTS that use different reagents (ThioGlo vs. MTaseGlo) are developed for primary robotic screening against the NCATS chemical library of more than 400,000 small molecules. Identified inhibitors are reacquired, validated, and further characterized. […] A pilot screen against the LOPAC library of 1280 compounds is carried out to assess performance of the optimized qHTS in 1536-well plate format. Early Translation Branch (ETB) National Center for Advancing Translational Sciences (NCATS) National Institute of Health (NIH)
Materials: NTMT1 enzyme, substrate SPKRIA, control peptide RCC1-6 is provided by the Huang laboratory. ThioGlo3 Assay: In brief, 125nM NTMT1 enzyme was dispensed into a 1536-well assay plate with Aurora Discovery BioRAPTR Flying Reagent Dispenser (FRD, Beckton-Dickenson). Compounds (at various concentration) or 1uM RCC1-6 (SPKRIA) control were transferred to the assay plate using the Kalypsys 1536-pintool apparatus. After 1 min of room temperature incubation, 1uL of substrate (100uM SAM, 10uM SAHH, 15uM ThioGlo3) was added to the wells bringing the final assay volume to 4uL. Initial (background) fluorescence readout (EX: 340nm, EM: 450nm) was then detected using the PerkinElmer ViewLux microplate imager and a final fluorescence readout was taken after 30 min of room temperature incubation. The data was normalized to the background fluorescence.
Potency means the concentration at half of the fitted maximal effect.

Sequence of N-terminal Xaa-Pro-Lys N-methyltransferase 1 (Homo sapiens) (Q9BV86 whole entry, looked up): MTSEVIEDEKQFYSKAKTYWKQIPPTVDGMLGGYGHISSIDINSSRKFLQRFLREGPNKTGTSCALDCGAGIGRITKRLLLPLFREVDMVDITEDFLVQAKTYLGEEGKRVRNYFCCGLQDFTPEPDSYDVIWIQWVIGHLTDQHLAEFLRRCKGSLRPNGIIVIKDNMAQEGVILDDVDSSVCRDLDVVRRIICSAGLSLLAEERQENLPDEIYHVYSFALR

SMILES	Potency
CCCC(CCC)C(=O)O	inactive
CC(C)(C)NCC(O)c1ccc(O)c(CO)c1 (stereo not given)	inactive
N[C@@H]1CONC1=O	inactive
NC(N)=NC(=O)c1nc(Cl)c(N)nc1N	50.1 µM (active)
CCOC(=O)N1CCC(=C2c3ccc(Cl)cc3CCc3cccnc32)CC1	inactive
NC(=O)c1cnccn1	inactive
Nc1ccc(S(=O)(=O)Nc2ccnn2-c2ccccc2)cc1	inactive
O=C1CCc2cc(OCCCCc3nnnn3C3CCCCC3)ccc2N1	inactive
NCCCC(N)(C(=O)O)C(F)F (stereo not given)	inactive
O=C1CCC(N2C(=O)c3ccccc3C2=O)C(=O)N1 (stereo not given)	inactive
CS(=O)(=O)c1cccc(CNc2nc(Nc3ccc4c(c3)CCC(=O)N4)ncc2C(F)(F)F)c1	56.2 µM (active)
Clc1cccc(Cl)c1NC1=NCCN1	inactive
NS(=O)(=O)c1cc2c(cc1Cl)NC=NS2(=O)=O	inactive
CCn1cc(C(=O)O)c(=O)c2cc(F)c(N3CCNC(C)C3)c(F)c21 (stereo not given)	56.2 µM (active)
CC(C)(Sc1ccc(CCN(CCCCC2CCCCC2)C(=O)NC2CCCCC2)cc1)C(=O)O	inactive
CCCCNc1cc(C(=O)O)cc(S(N)(=O)=O)c1Oc1ccccc1	50.1 µM (active)
CCOC(=O)C1=C[C@]2(CC)CCCN3CCc4c(n1c1ccccc41)[C@@H]32	inactive
Cc1[nH]c(=O)c(C#N)cc1-c1ccc2nccn2c1	50.1 µM (active)
CNC[C@H](O)c1cccc(O)c1	inactive
CC(C[N+](C)(C)C)OC(N)=O (stereo not given)	inactive

SMILES	Potency
Cn1cnc([N+](=O)[O-])c1Sc1ncnc2nc[nH]c12	inactive
Cc1oncc1C(=O)Nc1ccc(C(F)(F)F)cc1	inactive
Cc1cc2c(C(C)C)c(O)c(O)c(C=O)c2c(O)c1-c1c(C)cc2c(C(C)C)c(O)c(O)c(C=O)c2c1O	56.2 µM (active)
Nc1nc2ccc(OC(F)(F)F)cc2s1	inactive
CN1CCN(CCCN2c3ccccc3Sc3ccc(C(F)(F)F)cc32)CC1	44.7 µM (active)
O=c1[nH]cnc2[nH]ncc12	inactive
Nc1nc2c(ncn2COCCO)c(=O)[nH]1	inactive
CC(C)NCC(O)COc1ccc(COCCOC(C)C)cc1 (stereo not given)	inactive
Cc1ccccc1C(OCCN(C)C)c1ccccc1 (stereo not given)	inactive
OC(CCN1CCCCC1)(c1ccccc1)C1CC2C=CC1C2 (stereo not given)	inactive
CCN(CC)CCCC(C)Nc1ccnc2cc(Cl)ccc12 (stereo not given)	inactive
C1COC(NC(C2CC2)C2CC2)=N1	inactive
NCCc1ccc(O)c(O)c1	44.7 µM (active)
c1ccc([C@H]2CN3CCSC3=N2)cc1	inactive
OC(CN1CCC(Cc2ccc(F)cc2)CC1)c1ccc(Cl)cc1 (stereo not given)	inactive
C[C@]12CCC(=O)C=C1CC[C@@H]1[C@@H]2[C@@H](O)C[C@@]2(C)[C@H]1CC[C@]2(O)C(=O)CO	inactive
Oc1ccc(C2CNCCc3c2cc(O)c(O)c3Cl)cc1 (stereo not given)	44.7 µM (active)
Cc1cccc(-c2[nH]c(C(C)(C)C)nc2-c2ccc3nccnc3c2)n1	inactive
Cc1ccc(N(CC2=NCCN2)c2cccc(O)c2)cc1	inactive
O=c1n(CCCN2CCN(c3cccc(Cl)c3)CC2)nc2ccccn12	79.4 µM (active)
